From PubChem BioAssay (NCATS)
Results filed as inconclusive are left out. Entries that show only a call come without a potency. Active and inactive are the calls of the source. The call rests on the fitted dose curve; in most records, active means well fitted curve in the direction sought with a large enough effect; inconclusive means small, poorly fitted or top-dose-only effect, or another doubt; inactive means no such curve, though single readings can be large; an effect the other way counts as inactive or inconclusive.

Assays:
[1] = target: Rap guanine nucleotide exchange factor 3 (Homo sapiens) (UniProt O95398); test: Confirmatory qHTS for agonist of cAMP-regulated guanine nucleotide exchange factor 3 (EPAC1) (AID 1645881);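 further: EPAC1 catalysed release of BODIPY-GDP from Rap1B seen as fluorescence loss; nearly all actives have a fitted effect of over 75% in size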
[2] = target: Rap guanine nucleotide exchange factor 4 (Homo sapiens) (UniProt Q8WZA2); test: Confirmatory qHTS for agonist of cAMP-regulated guanine nucleotide exchange factor 4 (EPAC2) (AID 1645884);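 further: nucleotide exchange releases bodipy-GDP from Rap1 and this lowers its fluorescence; nearly all actives have a fitted effect of over 65% in size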
[3] = target: Rap guanine nucleotide exchange factor 3 (Homo sapiens) (UniProt O95398); test: Counterscreen qHTS for antagonist of cAMP-regulated guanine nucleotide exchange factor 3 (EPAC1) (AID 1645888);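 further: fluorescence loss as bound BODIPY-GDP is released from Rap1B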
In short: (§1)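 Rap1B-BODIPY-GDP 250 nM + GDP 50 uM; cpds 7-pt, final 9.74 nM–152 uM (activator mode) or from 7.32 nM upwards (inhibitor mode); RT; FI 480/540 nm at 5 and 30 min, then ± cAMP, reread.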

[4] = target: Rap guanine nucleotide exchange factor 3 (Homo sapiens) (UniProt O95398); test: Counterscreen qHTS for agonist of cAMP-regulated guanine nucleotide exchange factor 3 (EPAC1) (AID 1645889); further: nearly all actives have a fitted effect of over 40% in size
In short: as §1

[5] = target: Tyrosyl-DNA phosphodiesterase 1 (Homo sapiens) (UniProt Q9NUW8); test: Confirmation Assay for Inhibitors of Tyrosyl-DNA Phosphodiesterase (TDP1) (AID 489007); settings: recombinant human TDP1 enzymatic activity, dose-response; further: potency means the concentration at half of the fitted maximal effect; nearly all actives have a fitted effect of over 40% in size
In short: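 Confirmation of primary-screen follow-ups in a qHTS format. Substrate cleavage by Tdp1 (1 nM) of a 3'-phosphotyrosine-FITC, 5'-biotin oligo (15 nM) was monitored as decreased AlphaScreen signal after a 5 min room-temperature reaction.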

Sequence of Rap guanine nucleotide exchange factor 4 (Homo sapiens) (Q8WZA2 whole entry, looked up): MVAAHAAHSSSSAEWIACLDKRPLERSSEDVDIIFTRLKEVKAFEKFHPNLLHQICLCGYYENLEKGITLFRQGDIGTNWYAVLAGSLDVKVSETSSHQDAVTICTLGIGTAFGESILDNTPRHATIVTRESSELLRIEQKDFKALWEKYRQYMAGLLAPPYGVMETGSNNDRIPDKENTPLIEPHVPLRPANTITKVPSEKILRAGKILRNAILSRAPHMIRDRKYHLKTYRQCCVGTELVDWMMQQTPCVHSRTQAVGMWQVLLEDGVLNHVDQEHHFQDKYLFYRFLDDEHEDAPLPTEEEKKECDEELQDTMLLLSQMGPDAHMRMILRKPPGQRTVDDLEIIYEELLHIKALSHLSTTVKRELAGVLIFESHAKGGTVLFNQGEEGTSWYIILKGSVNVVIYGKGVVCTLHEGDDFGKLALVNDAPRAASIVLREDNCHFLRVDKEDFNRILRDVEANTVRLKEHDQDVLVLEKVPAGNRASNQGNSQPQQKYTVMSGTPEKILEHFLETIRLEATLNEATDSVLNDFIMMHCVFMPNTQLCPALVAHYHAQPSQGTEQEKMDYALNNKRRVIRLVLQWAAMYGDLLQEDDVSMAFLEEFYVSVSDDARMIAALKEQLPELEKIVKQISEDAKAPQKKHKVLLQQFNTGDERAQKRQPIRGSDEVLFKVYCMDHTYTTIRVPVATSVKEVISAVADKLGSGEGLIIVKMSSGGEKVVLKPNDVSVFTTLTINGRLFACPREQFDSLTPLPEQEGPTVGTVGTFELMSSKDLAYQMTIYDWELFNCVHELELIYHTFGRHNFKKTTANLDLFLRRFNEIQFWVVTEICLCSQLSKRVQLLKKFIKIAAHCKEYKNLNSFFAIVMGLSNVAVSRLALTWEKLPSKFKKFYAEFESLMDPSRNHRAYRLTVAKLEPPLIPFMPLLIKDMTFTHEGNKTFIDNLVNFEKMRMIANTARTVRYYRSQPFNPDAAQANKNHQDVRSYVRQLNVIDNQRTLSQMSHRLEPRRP
Sequence of Rap guanine nucleotide exchange factor 3 (Homo sapiens) (O95398 whole entry, looked up): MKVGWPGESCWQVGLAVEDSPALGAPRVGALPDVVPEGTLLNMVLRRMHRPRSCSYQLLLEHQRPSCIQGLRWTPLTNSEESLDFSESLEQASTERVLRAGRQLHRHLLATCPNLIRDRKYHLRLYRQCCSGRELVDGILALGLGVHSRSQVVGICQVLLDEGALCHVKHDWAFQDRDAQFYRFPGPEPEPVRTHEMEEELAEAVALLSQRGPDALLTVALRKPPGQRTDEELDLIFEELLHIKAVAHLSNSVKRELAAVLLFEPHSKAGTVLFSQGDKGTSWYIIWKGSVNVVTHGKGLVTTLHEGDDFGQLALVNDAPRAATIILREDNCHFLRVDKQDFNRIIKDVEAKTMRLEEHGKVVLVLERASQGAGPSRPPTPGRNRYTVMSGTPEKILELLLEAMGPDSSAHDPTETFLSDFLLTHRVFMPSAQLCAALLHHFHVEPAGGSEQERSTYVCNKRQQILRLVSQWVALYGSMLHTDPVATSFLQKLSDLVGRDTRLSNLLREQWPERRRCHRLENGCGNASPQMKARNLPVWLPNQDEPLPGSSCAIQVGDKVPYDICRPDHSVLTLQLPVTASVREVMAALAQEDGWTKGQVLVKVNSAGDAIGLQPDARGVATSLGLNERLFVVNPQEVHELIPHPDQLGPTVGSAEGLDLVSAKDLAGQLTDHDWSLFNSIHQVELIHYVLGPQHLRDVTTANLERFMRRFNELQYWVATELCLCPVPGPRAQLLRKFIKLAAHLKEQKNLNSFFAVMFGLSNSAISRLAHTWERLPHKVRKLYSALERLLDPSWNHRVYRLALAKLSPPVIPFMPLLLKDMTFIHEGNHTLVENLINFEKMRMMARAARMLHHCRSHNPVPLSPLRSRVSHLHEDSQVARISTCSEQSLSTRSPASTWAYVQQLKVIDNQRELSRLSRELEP
Sequence of Tyrosyl-DNA phosphodiesterase 1 (Homo sapiens) (Q9NUW8 whole entry, looked up): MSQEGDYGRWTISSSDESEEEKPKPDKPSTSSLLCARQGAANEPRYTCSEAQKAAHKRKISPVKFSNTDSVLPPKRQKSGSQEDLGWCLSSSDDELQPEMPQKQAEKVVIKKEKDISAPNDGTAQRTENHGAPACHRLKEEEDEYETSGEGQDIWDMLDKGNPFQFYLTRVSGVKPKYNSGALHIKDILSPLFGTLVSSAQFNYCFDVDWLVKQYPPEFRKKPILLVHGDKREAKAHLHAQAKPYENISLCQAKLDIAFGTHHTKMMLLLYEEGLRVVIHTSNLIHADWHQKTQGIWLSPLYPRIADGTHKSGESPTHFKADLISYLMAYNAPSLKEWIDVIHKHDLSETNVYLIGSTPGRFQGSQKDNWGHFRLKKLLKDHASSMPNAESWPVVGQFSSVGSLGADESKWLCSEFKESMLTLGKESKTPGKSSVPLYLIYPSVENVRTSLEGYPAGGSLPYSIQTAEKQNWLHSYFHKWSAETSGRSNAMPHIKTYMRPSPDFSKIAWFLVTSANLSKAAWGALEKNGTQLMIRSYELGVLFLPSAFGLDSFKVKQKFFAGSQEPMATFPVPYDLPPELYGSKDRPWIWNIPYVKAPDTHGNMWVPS

Structure (SMILES) | Potency [1] | Potency [2] | Potency [3] | Potency [4] | Potency [5]
CCOC(=O)C1=C(C)NC(C)=C(C(=O)OCC)C1C(=O)OCC(=O)NCc1ccc(F)cc1 | inactive | inactive | inactive | inactive | –
COc1cc(/C=C/[N+](=O)[O-])ccc1OCc1cccc(C(=O)O)c1 | inactive | inactive | inactive | inactive | 79.4 µM (active)
CCC(C)(C)c1ccc(Oc2ccc(N)cc2)cc1 | inactive | inactive | inactive | inactive | –
O=C(O)c1[nH]c2ccccc2c1C(c1cccc(O)c1)c1c(C(=O)O)[nH]c2ccccc12 | inactive | inactive | inactive | inactive | –
Cc1ccc2oc(=O)c3cnn(CC(=O)NC4CCC(C)CC4)c3c2c1 (stereo unspecified) | inactive | inactive | inactive | inactive | –
